# This is a sample that favours compounds with a hit; in the whole collection about 4.2% have one here.
# TRPV1 PAM – human TRPV1 potentiation. Q8NER1. TRPV1-expressing cells, Fluo-8 calcium influx, capsaicin EC20 potentiation. potentiation, % at 8.33 µM. 0.02% of 320,000 active. AID 540277; in the data active means potentiation above about 80%; inconclusive means between about 30% and that limit; further: 0% is about no effect
#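 TRPV1-expressing cells were cultured overnight at 35.5C and loaded with Fluo-8 calcium dye for 40 to 90 min at room temperature. After a 10 s baseline, compound was added and calcium influx was read kinetically for 3 min (ex 480/em 520 nm).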
# D1 agonist – activates the human D1 dopamine receptor. P21728. HEK293 T-REx D1 cells, calcium flux, agonist mode. activation, % at 2 µM. 1% of 360,000 active; in the data active means activation above about 30%; further: 0% is about no effect
# Target sequence (P21728 whole entry, looked up): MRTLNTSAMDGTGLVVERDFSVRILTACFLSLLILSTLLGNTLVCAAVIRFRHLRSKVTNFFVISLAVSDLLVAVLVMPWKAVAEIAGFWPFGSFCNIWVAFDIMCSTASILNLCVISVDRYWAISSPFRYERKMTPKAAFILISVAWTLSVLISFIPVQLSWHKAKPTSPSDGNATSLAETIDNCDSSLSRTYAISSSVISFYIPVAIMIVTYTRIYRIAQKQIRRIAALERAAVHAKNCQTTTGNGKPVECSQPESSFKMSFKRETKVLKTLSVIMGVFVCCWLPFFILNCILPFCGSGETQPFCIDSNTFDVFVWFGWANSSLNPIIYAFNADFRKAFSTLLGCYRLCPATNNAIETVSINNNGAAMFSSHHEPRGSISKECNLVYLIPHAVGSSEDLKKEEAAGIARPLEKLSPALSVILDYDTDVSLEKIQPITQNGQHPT
#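 Tetracycline-induced HEK293 TREx D1 cells, force-coupled to calcium signalling, were dye-loaded with a no-wash calcium kit. Compound was pin-added after a 10 s baseline. Fluorescence was read kinetically at 1 cycle/s for 180 s, with calcium rises flagged as agonism.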
# TRPV1 ag – agonists of human vanilloid receptor 1 (TRPV1). TRPV1-expressing cells, Fluo-8 calcium influx, agonist mode. activation, % at 8.33 µM. 0.19% of 320,000 active. AID 540275; in the data active means activation above about 80%; inconclusive means between about 30% and that limit; further: 0% is about no effect
#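 Fluo-8 calcium influx in TRPV1-expressing cells, kinetic read (ex 480/em 520 nm). Compound added and read 3 min for agonist activity, followed by capsaicin at EC20 final and 2 min further read for enhancement.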
# D1 antagonist – antagonists of human D1 dopamine receptor | P21728 | HEK293 TREx D1 cells, calcium flux, dopamine EC80; active compounds read low | activity change, negative = inhibition, % at 10 µM | 3.2% of 360,000 active | AID 504652; in the data active means activity change below about -30%; further: on the % scale 0 is the no-effect control and ±100 the full control effect
#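 Tetracycline-induced HEK293 Trex D1 cells, force-coupled to calcium, dye-loaded; compounds added and read 180 s, then EC80 dopamine added and calcium flux tracked kinetically another 180 s.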
# D1 PAM – potentiators of human D1 dopamine receptor; 0.036% of 360,000 active; potentiation, % at 10 µM; P21728; HEK293 TREx D1 cells, calcium flux, dopamine EC20 potentiation; in the data active means potentiation above about 30%; further: 0% is about no effect
# The depositor's hits bear a star; ? = inconclusive; · = no result shown.
SMILES,TRPV1 PAM,D1 agonist,TRPV1 ag,D1 antagonist,D1 PAM
CC(=O)Nc1ccc(CN2CCCC(C(=O)c3cccc(C(F)(F)F)c3)C2)cc1 (stereo not given),-12,10,?,-2,-5
O=C(Nc1ccccc1)c1ccc(CN2CCc3ccccc3C2)cc1,15,5,?,-9,-3
S=C(NCc1ccccc1)NCc1cccc(Cl)c1,-4,1,?,-17,-3
COc1ccc(CCNC(=O)Cn2nc(C)c3c(C)n(-c4ccc(C)cc4)nc3c2=O)c(OC)c1,1,2,-4,-43*,-2
COc1ccccc1CNC(=O)c1cnc2sccn2c1=O,-6,3,9,-40*,-12
COc1ccc(NC(=O)CN(C)C(=O)c2cccc(-n3cccc3)c2)cc1,6,0,1,4,4
O=C(CCc1ccccc1)N1CCc2c([nH]c3ccccc23)C1c1ccc(Cl)cc1 (stereo not given),·,1,·,-3,-2
CCN(CC)C(=O)c1c(-c2ccccc2)c(-c2ccccc2)nn(CC)c1=O,·,-1,·,3,0
COc1ccc(NC(=O)Cn2c(NCC(C)O)nc3ccccc32)cc1Cl (stereo not given),1,1,1,-70*,-10
CCOC(=O)c1cccc(NC(=O)CCn2c(-c3ccc(F)cc3)cc(C(=O)OCC)c2C)c1,·,8,·,-14,-4
Cc1ccc(C(=O)N/N=C/c2ccc(-c3cccc(Cl)c3)o2)cn1,·,4,·,5,-9
COc1cc(CNCCO)ccc1OC1CCCC1,1,4,2,-6,-3
CC1CC(C)CN(C(=O)c2ccc(S(=O)(=O)N3CCCCC3)cc2)C1 (stereo not given),-8,2,?,-3,-4
O=C1CC(c2ccccc2)Cc2[nH]c(=O)c(-c3nc(-c4cccc(Cl)c4)cs3)cc21 (stereo not given),·,2,·,-6,-1
COc1cc(CNCC(C)C)c(Br)cc1OCC(=O)NCc1ccccc1,-10,7,1,-12,0
Cc1cc(N2CCN(c3nc4ccccc4s3)CC2)n2ncnc2n1,-1,9,5,-32*,-2
COC(=O)c1ccc(NC(=O)CSc2nc3ccc(OC)cc3[nH]2)cc1,·,17,·,-57*,-4
Cc1coc2c(C)c3oc(=O)c(CC(=O)NCc4ccccc4)c(C)c3cc12,·,0,·,-14,0
O=C(c1cc2c(s1)-c1ccccc1OC2)N1CCc2ccccc2C1,-23,1,?,-54*,-8
Cc1ccccc1C(=O)N1CC(=O)Nc2ccc(Cl)cc2C1c1ccccc1 (stereo not given),·,1,·,6,2
CC(=O)Nc1ccc(-c2cc(C(=O)O)c3c(-c4ccccc4)[nH]nc3n2)cc1,·,1,·,-39*,0
COc1cc(C(=O)N/N=C/c2ccc(OC(=O)c3cccc(C)c3)cc2)ccc1O,5,2,13,4,11
COc1cccc(CNCCSc2nnnn2C)c1,-1,4,-1,4,-2
Cc1ccccc1C(=O)Nc1cccc(C(=O)OCc2cc(=O)n3c4c(sc3n2)CCCC4)c1,·,1,·,-8,1
CC(=O)C1=C(O)CCCC1=NCc1nc2ccccc2[nH]1,6,7,0,-34*,-7
SMILES,TRPV1 PAM,D1 agonist,TRPV1 ag,D1 antagonist,D1 PAM
CCC(=O)N1CCc2cc(Br)cc(S(=O)(=O)CCC(=O)NCCc3ccccc3Cl)c21,·,4,·,-24,2
O=C(CCc1c[nH]c2ccccc12)NCCc1ccccc1,-11,3,?,-10,·
Cc1ccc(NC(=S)NC2CC3CCC(C2)N3Cc2ccco2)cc1C (stereo not given),-2,8,-4,-89*,-17
Cc1cccc(-c2nc3c(cnn3-c3ccccc3)c(=O)n2-c2ccc(Cl)cc2)c1,·,6,·,-36*,-3
CCOC(=O)c1ccc(NC(=O)CSc2ccc(-c3sc(C)nc3C)nn2)cc1,·,1,·,-42*,-1
O=C(CCNC(=O)c1ccc([N+](=O)[O-])cc1)NCCc1ccc(Cl)cc1,-6,1,0,3,-7
Cc1c(CNC(=O)C2CCC(=O)N(CCc3ccccc3)C2)cnn1C (stereo not given),-1,4,-8,-33*,2
CC(=O)Nc1ccc(/C=N/N2C(=O)NC(C)(c3ccc(OC(F)F)cc3)C2=O)cc1 (stereo not given),-3,96*,21,-50*,-12
O=C(/C=C/c1ccc2c(c1)OCO2)NCCSCc1ccc(Cl)cc1Cl,-1,20,2,-26,-5
NC(=NCc1ccco1)NC(=O)c1ccccc1,3,5,4,-13,-9
CC(C)OC(=O)c1cc(C(=O)c2cc(F)ccc2O)coc1=N,?,12,0,-3,-2
CCCc1cc(=O)[nH]c(SCC(=O)N(C)CC(=O)Nc2ccc(F)cc2)n1,6,0,0,-1,-3
CCOc1ccccc1CNCc1c(C(=O)O)n(Cc2ccc(F)cc2)c2cc(C)ccc12,·,0,·,18,9
COc1ccc2oc(=O)c(C(=O)NCc3ccc(C)cc3)cc2c1,1,4,14,-37*,-7
CCOc1ccc(NC(=O)/C(C#N)=C/c2ccc(N3CCCC3)c(C)c2)cc1,-3,377*,24,-5,4
Cn1c(=O)c2c(nc(OCc3ccc4c(c3)OCO4)n2Cc2ccccc2Cl)n(C)c1=O,17,1,0,3,-3
CS(=O)(=O)N(CC(=O)NCCSc1ccccc1)c1cc(C(F)(F)F)ccc1Cl,·,6,·,-6,0
COC(=O)C1=C(C)N(Cc2ccccc2)C(=NCC2CC2)N[C@H]1c1ccc(Br)cc1,10,15,4,-80*,-7
COc1ccc(/C=C2\OC(=S)N(C)C2=O)cc1,23,2,3,9,-6
CCOC(=O)C1=C(C)NC(C)=C(C(=O)OCC)C1c1sccc1C,17,0,-3,-7,-4
Fc1ccc(N2CCN(C3=Nc4cccc5cccc3c45)CC2)cc1,-14,3,19,-44*,-8
O=S(=O)(c1ccc2c(c1)OCCO2)N1CCN(S(=O)(=O)c2ccc3nc(Cl)c(Cl)nc3c2)CC1,·,4,·,-20,5
O=C(N/N=C\c1ccc(F)cc1)c1ccc(F)cc1,-22,4,82*,-6,·
COc1cccc(/C=N/NC(=O)c2ccc(N(C)S(=O)(=O)c3ccccc3)cc2)c1OC,-3,3,4,-36*,0
O=C(O)c1ccc(CNCc2cc(Cl)ccc2O)cc1,-17,0,3,·,1
COc1ccc(-c2oc3cc(O)c(OC)c(O)c3c(=O)c2OC)cc1,-3,-1,-1,-30*,-7
Cc1c(C(=O)NCCc2ccccc2)cccc1-n1cnc2cccnc21,·,-1,·,-32*,-3
O=C(N/N=C/C1CC=CCC1)c1ccc(Cl)cc1O (stereo not given),-24,23,21,-37*,-16
